# Bioassay records: PubChem BioAssay, National Center for Advancing Translational Sciences (NCATS)
# HCV inh – blocks hepatitis C virus; Potency, µM (top dose mostly 41.8 µM), for the others: top-dose activity change, negative = inhibition, actives largely listed as inhibitors; 340,000 compounds, 3.4% hits; Huh7.5.1 HCVcc-Cre infection, luciferase reporter, 44 h; active = well fitted inhibition curve with a large enough effect; inconclusive = small, poorly fitted or top-dose-only effect, or another doubt; inactive = no such curve, though single readings can be large or run the other way; also: potency is read from the fitted curve at half-maximal effect
#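 Antiviral activity was scored by luciferase reporter output from cells infected with HCVcc-Cre (~0.5 moi) in presence of compound, 44 h infection period, cells seeded 1,000/well 4 h prior.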
# FMDV inh – blocks foot and mouth disease virus | FMDV antiviral cell-based qHTS | AID 1159524 | 410,000 compounds, 1.2% hits | Potency, µM (series often up to 57.9 µM), for the others: top-dose activity change, negative = inhibition, usual class: inhibitors; calls by dose curve; tested in HEK293T cells; also: read-out not given here; potency is read from the fitted curve at half-maximal effect; nearly all actives have a fitted effect of over 45% in size
# MARV entry inh – inhibitors of Marburg virus binding or cell entry. Marburg virus pseudotyped entry inhibition, cell reporter. Potency, µM (titrated, usually from 37.8 µM), without a hit: at the highest dose activity change, negative = inhibition, hits mostly inhibitors. 300,000 compounds, 1.8% hits. AID 540276; calls by dose curve; tested in HEK293 cells; also: potency is read from the fitted curve at half-maximal effect
# HCMV antiviral – human cytomegalovirus inhibition; HFF cells, HCMV-luciferase reporter, 72 h; active compounds read low; activity change, negative = inhibition, % at 57.5 µM; 410,000 compounds, 4.5% hits; in the data active = activity change below about -60%; inconclusive = no clear call, values can overlap the other calls; inactive = above about -39%
#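 Human foreskin fibroblasts infected with luciferase-reporter HCMV at MOI 1 PFU/cell, compounds at two doses. Luciferase measured 72 h post infection; normalized to buffer-only basal and Salinomycin (10uM) controls.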
# Lassa entry inh – Lassa virus entry inhibition. Lassa virus pseudotype entry inhibition, cell reporter. Potency, µM (highest dose often 37.9 µM), for inactives: at the top dose activity change, negative = inhibition, actives largely listed as inhibitors. 300,000 compounds, 1.2% hits. AID 540256; calls by dose curve; tested in HEK293 cells; also: potency is read from the fitted curve at half-maximal effect; nearly all actives have a fitted effect of over 50% in size
# The depositor's hits bear a star; ? = inconclusive; . = no result shown; [ ] = remark or other dose. An excerpt weighted towards active compounds, which were near 7.9% of everything screened. % is scaled to controls: 0 for no effect and ±100 for the full control effect.
SMILES,HCV inh,FMDV inh,MARV entry inh,HCMV antiviral,Lassa entry inh
CCOC(=O)c1c(NC(=O)C2CCCCC2)sc2c1CCN(C(C)C)C2,7.9µM*,0%,.,8,.
O=C(N/N=C/c1ccoc1)c1ccc(Br)cc1,5%,24%,.,-17,.
CC(C)(C)c1ccc(S(=O)(=O)CC(O)CSc2nc3c(cc2C#N)CCCC3)cc1 (stereo not drawn),10%,11%,?,81,11%
Cc1ccc(CCNC(=O)c2cc(C)nc3c2c(C)nn3-c2ccc(C)cc2)cc1,.,-3%,.,15,5%[46.1 µM]
CNC(=O)c1cccc(C#Cc2cncnc2Nc2ccc(OCc3cccc(F)c3)c(Cl)c2)c1,.,.,.,.,0.79µM*
CCN(CC)Cc1cc(Nc2ccnc3cc(Cl)ccc23)ccc1O,7.9µM*,-17%,.,-28,.
COc1ccccc1C1/C(=C(/O)c2cnn(-c3ccccc3)c2C)C(=O)C(=O)N1CCN(C)C (stereo not drawn),1%,4%,.,?,.
CCCCCCCN(C(=O)CCl)c1ccccc1C,?,?,-1%,-83*,2%
CSc1nsc(SCC(=O)Nc2ccccc2C(=O)O)n1,13%,39%,18µM*,-4,1%
CCN1C(=O)NC(CCc2ccccc2)C(C(C)=O)=C1C (stereo not drawn),.,.,-9%[14.2 µM],.,.
COc1ccc(/C=N/NS(=O)(=O)c2ccc(F)cc2)cc1COc1cc(F)ccc1[N+](=O)[O-],?,-15%,-23%[46.1 µM],-66*,-17%[46.1 µM]
COc1cccc(-c2nc(S(=O)(=O)c3ccccc3)c(N3CCC(C)CC3)o2)c1,.,-7%,-27%[46.1 µM],5,?
CCCc1nc(NCc2ccncc2)c2nnn(Cc3ccccc3F)c2n1,?,?,-19%,-24,?
COCCn1c(SCC(=O)c2ccc(OC)cc2)nc2cc(C(=O)NC3CCCC3)ccc2c1=O,.,-12%,.,-1,7%[46.1 µM]
CCc1ccc(NC(=O)CC2C(=O)N(c3cccc(OC)c3)C(=O)N2C2CCCC2)cc1 (stereo not drawn),.,2%,.,-4,?
O=C(CN1C(=O)c2ccccc2S1(=O)=O)NC1CCCCCC1,15%,53%,.,-75*,.
Cc1ccc(NC(=O)c2nc(S(C)(=O)=O)ncc2N(Cc2ccccc2)Cc2ccco2)c(C)c1,.,-23%,5%[46.1 µM],-10,-18%[46.1 µM]
O=C(O)/C=C/c1ccc(S(=O)(=O)Nc2ccc(OCc3ccccc3)cc2)cc1,16%,3%,.,-27,.
CCN(CC)S(=O)(=O)c1cc(NC(=O)c2ccc3c(c2)NC(=O)C(C)S3)ccc1C (stereo not drawn),4µM*,25µM*,.,-80*,.
Cc1cc(SCC(=O)Nc2ccc(O)cc2)n2ncc(-c3ccccc3)c2n1,?,-24%,.,-10,.
COCCNC(=O)C1CCN(C(=O)c2cc3sccc3n2Cc2ccc(F)cc2)CC1,?,-29%,.,.,.
O=C1CC(c2cccnc2)=NN1c1ccc(Cl)cc1Cl,-1%,3%,6%[46.1 µM],-100*,-22%
Cc1cccc(/C=N\NC(=O)c2ccc(Cl)cc2)c1O,?,-3%,5.6µM*,-101*,11µM*
CCOc1cc(N2CCOCC2)c(OCC)cc1NC(=O)c1cc(-c2ccco2)nc2ccccc12,-27%,.,16µM*,?,?
NC(=O)c1c(NC(=O)c2ccncc2)sc2c1CCCC2,13µM*,18%,.,10,.
SMILES,HCV inh,FMDV inh,MARV entry inh,HCMV antiviral,Lassa entry inh
COc1ccc(OC)c(-c2cc(Cl)c3c(c2)CC(CNC(=O)[C@@H]2CCCN2C(C)=O)O3)c1 (stereo partly drawn),.,-3%,.,.,.
O=C(Nc1ccc(Oc2ccccc2)nc1)C1CCN(Cc2ccco2)CC1,?,0%,?,-38,2%
O=C(NCCC1=CCCCC1)C1CCN(S(=O)(=O)c2cccc(C(F)(F)F)c2)CC1,11µM*,?,.,33,.
CCCCCn1c(=O)[nH]c2cc(C(=O)N3CCN(c4ccc(F)cc4)CC3)ccc2c1=O,?,?,-16%[46.1 µM],-76*,-1%[46.1 µM]
COc1ccc(C(CCNCc2ccccc2)c2ccc(F)cc2)cc1 (stereo not drawn),6.3µM*,28%,?,-29,?
COc1ccc(N2C(=O)[C@@H]3C[C@H]2CN3Cc2cccn2-c2ccc(Cl)cn2)c(C)c1,.,0%,.,.,.
